# Source: PubChem BioAssay (NCI)
# This is part of a sample that, as a whole, favours compounds with a hit. Of some 79,000 tested, about 15% had one in any assay. Active and inactive are the calls of the source. Cut-off read from the data, not from the text of the source: active = growth inhibition above about 70%; inactive = the rest.
# Tests used:
# [1] = NCI Yeast Anticancer Drug Screen. Data for the mlh1 strain (AID 171);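 note: 0% = growth of vehicle-treated control cultures of the same strain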; details: S. cerevisiae mlh1 strain growth inhibition, stronger effect = higher value
# Summary of the method: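 A yeast strain with a defined genetic lesion serves as the test organism. Cultures receive compound or vehicle, and growth is measured.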
# [2] = NCI Yeast Anticancer Drug Screen. Data for the sgs1 strain (AID 173);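 note: 0% = growth of vehicle-only control cultures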; details: S. cerevisiae sgs1 mutant, stronger effect = higher value
# Summary of the method: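 A genetically defined yeast mutant is incubated with the test compound, and its growth is compared to that of the same strain given vehicle.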
# [3] = NCI Yeast Anticancer Drug Screen. Data for the mlh1 rad18 strain (AID 175); details: S. cerevisiae mlh1 rad18 strain growth inhibition, stronger effect = higher value
# Summary of the method: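 Steps: expose repair-defective yeast to compound; measure growth; express inhibition against vehicle-treated controls.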
# [4] = NCI Yeast Anticancer Drug Screen. Data for the rad18 strain (AID 177); details: S. cerevisiae rad18 mutant growth inhibition, stronger effect = higher value
# Summary of the method: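 Measured value is growth inhibition of a yeast strain bearing a DNA repair alteration, referenced to vehicle-treated cells.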
# [5] = NCI Yeast Anticancer Drug Screen. Data for the rad52 strain (AID 147);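 note: 0% = growth of vehicle-treated control cultures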; details: S. cerevisiae rad52 mutant growth inhibition, stronger effect = higher value
# Summary of the method: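 Here a repair-compromised yeast strain receives each compound; its growth is then quantified and normalised to vehicle-only controls.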
# [6] = NCI Yeast Anticancer Drug Screen. Data for the wt1 strain (AID 149);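 note: 0% = growth of vehicle-treated wt1 cultures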; details: S. cerevisiae wt1 strain (SPY 50644) growth inhibition, stronger effect = higher value
# Summary of the method: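 Readout: yeast growth inhibition, normalised to vehicle controls, in the wt1 strain exposed to test compounds.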
# [7] = NCI Yeast Anticancer Drug Screen. Data for the rad50EPP+ strain (AID 151);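 note: 0% = growth of vehicle-treated control cultures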; details: S. cerevisiae rad50 mutant strain, stronger effect = higher value
# Summary of the method: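 Read-out is yeast growth inhibition relative to vehicle; cells used were the rad50EPP+ strain.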
# [8] = NCI Yeast Anticancer Drug Screen. Data for the rad14 strain (AID 159);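 note: 0% = growth of vehicle-treated control cultures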; details: S. cerevisiae rad14 strain growth inhibition, stronger effect = higher value
# Summary of the method: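 Compound-treated yeast with a defined DNA-repair lesion; growth inhibition normalised to vehicle-treated cultures.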
# [9] = NCI Yeast Anticancer Drug Screen. Data for the CLN2oe strain (AID 163);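 note: 0% = growth of vehicle-only control cultures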; details: S. cerevisiae CLN2oe strain, stronger effect = higher value
# Summary of the method: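 Whole-cell yeast growth assay. A strain engineered for altered cell-cycle control received compound, and inhibition relative to vehicle-treated cultures was recorded.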
# [10] = NCI Yeast Anticancer Drug Screen. Data for the wt2 strain (AID 169);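 note: 0% = growth of vehicle-treated yeast cultures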; details: S. cerevisiae wt2 strain growth inhibition, stronger effect = higher value
# Summary of the method: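 Treated yeast vs. vehicle-treated yeast: growth inhibition determined.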
# [11] = NCI Yeast Anticancer Drug Screen. Data for the mgt1 strain (AID 153); details: S. cerevisiae mgt1 mutant growth inhibition, stronger effect = higher value
# Summary of the method: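 Measured: inhibition of mgt1 yeast growth by compound, normalized to vehicle-treated cultures.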
# [12] = NCI Yeast Anticancer Drug Screen. Data for the rad50 strain (AID 155);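 note: 0% = growth of vehicle-only cultures of the same strain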; details: S. cerevisiae rad50 strain growth inhibition, stronger effect = higher value
# Summary of the method: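 Compounds were tested on a yeast strain with an engineered DNA damage repair alteration; the reported value is growth inhibition normalised to vehicle treatment.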
# [13] = NCI Yeast Anticancer Drug Screen. Data for the mec2-1 strain (AID 157); details: S. cerevisiae mec2-1 strain, stronger effect = higher value
# Summary of the method: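 Using mec2-1 yeast: add compound, measure growth, express inhibition versus vehicle-treated cultures.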
# [14] = NCI Yeast Anticancer Drug Screen. Data for the sgs1 mgt1 strain (AID 161);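 note: 0% = growth of cultures given vehicle only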; details: S. cerevisiae sgs1 mgt1 strain, stronger effect = higher value
# Summary of the method: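 This yeast growth screen uses a strain with defined DNA-repair lesions; compound-treated growth is compared with vehicle-treated growth.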
# [15] = NCI Yeast Anticancer Drug Screen. Data for the cln2 rad14 strain (AID 165);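 note: 0% = growth equal to vehicle treated cultures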; details: S. cerevisiae cln2 rad14 strain, stronger effect = higher value
# Summary of the method: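 Yeast strain cln2 rad14, bearing defects in cell cycle control and DNA repair, serves as the test system; values reflect growth inhibition compared with vehicle.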
# [16] = NCI Yeast Anticancer Drug Screen. Data for the bub3 strain (AID 167); details: S. cerevisiae bub3 mutant strain, stronger effect = higher value
# Summary of the method: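 Growth of a checkpoint-deficient yeast mutant is measured after compound exposure. Values represent inhibition relative to vehicle.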
# [17] = at 5.0 µM (retest, dose inferred, filed as 0.5)
# [18] = at 50.0 µM (retest, dose inferred, filed as 5.0)
structure (smiles),measurement,setting,value
CCCCCCCCCCCCCCCCOCC(Cl)COP(=O)(O)OP(=O)(O)OCC1OC(n2cnc3c(N)ncnc32)C(O)C1O (stereo unspecified),growth inhibition,[1]; at 1.2 µM,10% (inactive)
same,growth inhibition,[1]; at 3.7 µM,-1% (inactive)
same,growth inhibition,[1]; at 11.0 µM,53% (inactive)
same,growth inhibition,[1]; at 33.0 µM,63% (inactive)
same,growth inhibition,[1]; at 100.0 µM,78% (active)
same,growth inhibition,[2]; at 1.2 µM,40% (inactive)
same,growth inhibition,[2]; at 3.7 µM,64% (inactive)
same,growth inhibition,[2]; at 11.0 µM,93% (active)
same,growth inhibition,[2]; at 33.0 µM,95% (active)
same,growth inhibition,[2]; at 100.0 µM,92% (active)
same,growth inhibition,[3]; [17],36% (inactive)
same,growth inhibition,[3]; [18],92% (active)
same,growth inhibition,[3]; at 50.0 µM,48% (inactive)
same,growth inhibition,[4]; at 1.2 µM,-4% (inactive)
same,growth inhibition,[4]; at 3.7 µM,0% (inactive)
same,growth inhibition,[4]; at 11.0 µM,22% (inactive)
same,growth inhibition,[4]; at 33.0 µM,39% (inactive)
same,growth inhibition,[4]; at 100.0 µM,59% (inactive)
Cc1ccc(P(c2ccc(C)cc2)c2ccc(C)cc2)cc1,growth inhibition,[5]; at 1.2 µM,-11% (inactive)
same,growth inhibition,[5]; at 3.7 µM,-12% (inactive)
same,growth inhibition,[5]; at 11.0 µM,1% (inactive)
same,growth inhibition,[5]; at 33.0 µM,11% (inactive)
same,growth inhibition,[5]; at 100.0 µM,23% (inactive)
same,growth inhibition,[6]; at 1.2 µM,-25% (inactive)
same,growth inhibition,[6]; at 3.7 µM,-12% (inactive)
same,growth inhibition,[6]; at 11.0 µM,-5% (inactive)
same,growth inhibition,[6]; at 33.0 µM,1% (inactive)
same,growth inhibition,[6]; at 100.0 µM,7% (inactive)
same,growth inhibition,[7]; at 1.2 µM,-7% (inactive)
same,growth inhibition,[7]; at 3.7 µM,-10% (inactive)
same,growth inhibition,[7]; at 11.0 µM,-12% (inactive)
same,growth inhibition,[7]; at 33.0 µM,-23% (inactive)
same,growth inhibition,[7]; at 100.0 µM,-34% (inactive)
same,growth inhibition,[8]; at 1.2 µM,-34% (inactive)
same,growth inhibition,[8]; at 3.7 µM,-41% (inactive)
same,growth inhibition,[8]; at 11.0 µM,-40% (inactive)
same,growth inhibition,[8]; at 33.0 µM,-31% (inactive)
same,growth inhibition,[8]; at 100.0 µM,-31% (inactive)
same,growth inhibition,[9]; at 1.2 µM,8% (inactive)
same,growth inhibition,[9]; at 3.7 µM,4% (inactive)
same,growth inhibition,[9]; at 11.0 µM,4% (inactive)
same,growth inhibition,[9]; at 33.0 µM,10% (inactive)
same,growth inhibition,[9]; at 100.0 µM,18% (inactive)
same,growth inhibition,[10]; at 1.2 µM,-17% (inactive)
same,growth inhibition,[10]; at 3.7 µM,-15% (inactive)
same,growth inhibition,[10]; at 11.0 µM,-15% (inactive)
same,growth inhibition,[10]; at 33.0 µM,5% (inactive)
same,growth inhibition,[10]; at 100.0 µM,13% (inactive)
same,growth inhibition,[1]; at 1.2 µM,-30% (inactive)
same,growth inhibition,[1]; at 3.7 µM,-36% (inactive)
same,growth inhibition,[1]; at 11.0 µM,-16% (inactive)
same,growth inhibition,[1]; at 33.0 µM,-6% (inactive)
same,growth inhibition,[1]; at 100.0 µM,13% (inactive)
same,growth inhibition,[2]; at 1.2 µM,-27% (inactive)
same,growth inhibition,[2]; at 3.7 µM,-27% (inactive)
same,growth inhibition,[2]; at 11.0 µM,4% (inactive)
same,growth inhibition,[2]; at 33.0 µM,18% (inactive)
same,growth inhibition,[2]; at 100.0 µM,39% (inactive)
same,growth inhibition,[4]; at 1.2 µM,-1% (inactive)
same,growth inhibition,[4]; at 3.7 µM,-4% (inactive)
same,growth inhibition,[4]; at 11.0 µM,9% (inactive)
same,growth inhibition,[4]; at 33.0 µM,28% (inactive)
same,growth inhibition,[4]; at 100.0 µM,34% (inactive)
C[Si](C)(C)Cc1ccccc1C(=O)O,growth inhibition,[6]; at 1.2 µM,1% (inactive)
same,growth inhibition,[6]; at 3.7 µM,1% (inactive)
same,growth inhibition,[6]; at 11.0 µM,4% (inactive)
same,growth inhibition,[6]; at 33.0 µM,38% (inactive)
same,growth inhibition,[6]; at 100.0 µM,99% (active)
same,growth inhibition,[7]; at 1.2 µM,-2% (inactive)
same,growth inhibition,[7]; at 3.7 µM,1% (inactive)
same,growth inhibition,[7]; at 11.0 µM,0% (inactive)
same,growth inhibition,[7]; at 33.0 µM,4% (inactive)
same,growth inhibition,[7]; at 100.0 µM,3% (inactive)
same,growth inhibition,[11]; at 1.2 µM,1% (inactive)
same,growth inhibition,[11]; at 3.7 µM,6% (inactive)
same,growth inhibition,[11]; at 11.0 µM,-2% (inactive)
same,growth inhibition,[11]; at 33.0 µM,15% (inactive)
same,growth inhibition,[11]; at 100.0 µM,99% (active)
same,growth inhibition,[12]; at 1.2 µM,4% (inactive)
same,growth inhibition,[12]; at 3.7 µM,9% (inactive)
same,growth inhibition,[12]; [17],2% (inactive)
same,growth inhibition,[12]; at 11.0 µM,4% (inactive)
same,growth inhibition,[12]; at 33.0 µM,56% (inactive)
same,growth inhibition,[12]; [18],80% (active)
same,growth inhibition,[12]; at 50.0 µM,97.7% (active)
same,growth inhibition,[12]; at 100.0 µM,98% (active)
same,growth inhibition,[13]; at 1.2 µM,4% (inactive)
same,growth inhibition,[13]; at 3.7 µM,4% (inactive)
same,growth inhibition,[13]; [17],8% (inactive)
same,growth inhibition,[13]; at 11.0 µM,8% (inactive)
same,growth inhibition,[13]; at 33.0 µM,29% (inactive)
same,growth inhibition,[13]; [18],86% (active)
same,growth inhibition,[13]; at 50.0 µM,97% (active)
same,growth inhibition,[13]; at 100.0 µM,98% (active)
same,growth inhibition,[8]; at 1.2 µM,1% (inactive)
same,growth inhibition,[8]; at 3.7 µM,-4% (inactive)
same,growth inhibition,[8]; at 11.0 µM,0% (inactive)
same,growth inhibition,[8]; at 33.0 µM,32% (inactive)
same,growth inhibition,[8]; at 100.0 µM,99% (active)
same,growth inhibition,[14]; [17],9% (inactive)
same,growth inhibition,[14]; [18],38% (inactive)
same,growth inhibition,[14]; at 50.0 µM,97.4% (active)
same,growth inhibition,[9]; at 1.2 µM,9% (inactive)
same,growth inhibition,[9]; at 3.7 µM,12% (inactive)
same,growth inhibition,[9]; at 11.0 µM,11% (inactive)
same,growth inhibition,[9]; at 33.0 µM,20% (inactive)
same,growth inhibition,[9]; at 100.0 µM,99% (active)
same,growth inhibition,[15]; [17],33% (inactive)
same,growth inhibition,[15]; [18],86% (active)
same,growth inhibition,[15]; at 50.0 µM,98% (active)
same,growth inhibition,[16]; at 1.2 µM,6% (inactive)
same,growth inhibition,[16]; at 3.7 µM,8% (inactive)
same,growth inhibition,[16]; [17],5% (inactive)
same,growth inhibition,[16]; at 11.0 µM,2% (inactive)
same,growth inhibition,[16]; at 33.0 µM,6% (inactive)
same,growth inhibition,[16]; [18],17% (inactive)
same,growth inhibition,[16]; at 50.0 µM,97% (active)
same,growth inhibition,[16]; at 100.0 µM,97% (active)
same,growth inhibition,[10]; at 1.2 µM,-1% (inactive)
same,growth inhibition,[10]; at 3.7 µM,-3% (inactive)
same,growth inhibition,[10]; at 11.0 µM,-1% (inactive)
same,growth inhibition,[10]; at 33.0 µM,52% (inactive)
same,growth inhibition,[10]; at 100.0 µM,99% (active)
same,growth inhibition,[1]; at 1.2 µM,3% (inactive)
same,growth inhibition,[1]; at 3.7 µM,12% (inactive)
same,growth inhibition,[1]; at 11.0 µM,3% (inactive)
same,growth inhibition,[1]; at 33.0 µM,42% (inactive)
same,growth inhibition,[1]; at 100.0 µM,99% (active)
same,growth inhibition,[2]; at 1.2 µM,-1% (inactive)
same,growth inhibition,[2]; at 3.7 µM,1% (inactive)
same,growth inhibition,[2]; at 11.0 µM,5% (inactive)
same,growth inhibition,[2]; at 33.0 µM,65% (inactive)
same,growth inhibition,[2]; at 100.0 µM,99% (active)
same,growth inhibition,[3]; [17],-2% (inactive)
same,growth inhibition,[3]; [18],83% (active)
same,growth inhibition,[3]; at 50.0 µM,98.2% (active)
same,growth inhibition,[4]; at 1.2 µM,2% (inactive)
same,growth inhibition,[4]; at 3.7 µM,3% (inactive)
same,growth inhibition,[4]; at 11.0 µM,1% (inactive)
same,growth inhibition,[4]; at 33.0 µM,65% (inactive)
same,growth inhibition,[4]; at 100.0 µM,97% (active)
